Source: PubChem BioAssay (NCATS)
Results filed as inconclusive are left out. Active and inactive are the calls of the source. Calls follow the shape of the dose curve; as a rule, active = well fitted cell-killing curve with a large enough effect; inconclusive = small, poorly fitted or top-dose-only effect, or effect the other way; inactive = flat fitted curve, though single readings scatter.

How the values were obtained:
Assay in all cases: Primary qHTS to identify gynecologic anti-cancer compounds using libraries of approved drugs and bioactive compounds (AID 1345084); also: nearly all actives have a fitted effect of over 55% in size
C33A = settings: Gynecologic cancer cell panel viability, ATPlite luminescence, 48 h; series mostly up to 57.5 µM
Outline: (§1)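 Five-point cytotoxicity, 48 h drug exposure at 37 C, 5% CO2, on cells seeded 16 h beforehand. ATP content read by ATPlite luminescence.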

CAOV3 = settings: Gynecologic cancer cell panel viability, ATPlite luminescence, 48 h; series mostly up to 57.5 µM
Outline: as §1

CASKI = settings: Gynecologic cancer cell panel viability, ATPlite luminescence, 48 h; series mostly up to 57.5 µM
Outline: as §1

Es-2 = settings: Gynecologic cancer cell panel viability, ATPlite luminescence, 48 h; series mostly up to 57.5 µM
Outline: as §1

HeLa = settings: Gynecologic cancer cell panel viability, ATPlite luminescence, 48 h; series mostly up to 57.5 µM
Outline: as §1

Hek293T = settings: Gynecologic cancer cell panel viability, ATPlite luminescence, 48 h, control line for the selectivity index; series mostly up to 57.5 µM
Outline: as §1

JEG-3 = settings: Gynecologic cancer cell panel viability, ATPlite luminescence, 48 h; series mostly up to 57.5 µM
Outline: as §1

OV90 = settings: Gynecologic cancer cell panel viability, ATPlite luminescence, 48 h; series mostly up to 57.5 µM
Outline: as §1

PA-1 = settings: Gynecologic cancer cell panel viability, ATPlite luminescence, 48 h; series mostly up to 57.5 µM
Outline: as §1

SKOV3 = settings: Gynecologic cancer cell panel viability, ATPlite luminescence, 48 h; series mostly up to 57.5 µM
Outline: as §1

Tov-21-G = settings: Gynecologic cancer cell panel viability, ATPlite luminescence, 48 h; series mostly up to 57.5 µM
Outline: as §1

Tov112D = settings: Gynecologic cancer cell panel viability, ATPlite luminescence, 48 h; series mostly up to 57.5 µM
Outline: as §1
% is scaled to controls: 0 for no effect and ±100 for the full control effect.

C=C1C[C@H](O)[C@@H](O)[C@@]2(C)C1[C@@H](O)[C@H]1OC(=O)C3[C@@H](C)[C@@H](O)[C@H](O)C2[C@]31C (stereo partly drawn)
inactive: Potency (C33A) | Potency (CAOV3) | outcome (CASKI) | Potency (Es-2) | Potency (HeLa) | Potency (Hek293T) | Potency (JEG-3) | Potency (OV90) | Potency (PA-1) | Potency (SKOV3) | Potency (Tov-21-G) | Potency (Tov112D)

OCC1=C[C@@H](O)[C@@H]2C=CO[C@@H](O[C@@H]3O[C@H](CO)[C@@H](O)[C@H](O)[C@H]3O)[C@H]12
inactive: Potency (C33A) | Potency (CAOV3) | outcome (CASKI) | Potency (Es-2) | Potency (HeLa) | Potency (Hek293T) | Potency (JEG-3) | Potency (OV90) | Potency (PA-1) | Potency (SKOV3) | Potency (Tov-21-G) | Potency (Tov112D)

C[C@]12CCC[C@](C)(C(=O)O)C1[C@@H](O)[C@@H](O)C13CC(CCC12)C(CO)(O[C@@H]1O[C@H](CO)[C@@H](O)[C@H](O)[C@H]1O)C3 (stereo partly drawn)
inactive: Potency (C33A) | Potency (CAOV3) | outcome (CASKI) | Potency (Es-2) | Potency (HeLa) | Potency (Hek293T) | Potency (JEG-3) | Potency (OV90) | Potency (PA-1) | Potency (SKOV3) | Potency (Tov-21-G) | Potency (Tov112D)

C[C@@H]1O[C@@H](O[C@H]2[C@H](O)[C@@H](O)[C@H](OC[C@H]3O[C@@H](OC(=O)[C@]45CCC(C)(C)C[C@H]4C4=CCC6[C@@]7(C)C[C@@H](O)[C@H](O)[C@@](C)(CO)C7[C@H](O)C[C@@]6(C)[C@]4(C)CC5)[C@H](O)[C@@H](O)[C@@H]3O)O[C@@H]2CO)[C@H](O)[C@H](O)[C@H]1O (stereo partly drawn)
inactive: activity change, negative = cytotoxicity (C33A) 15% [at 11.6 µM] | activity change, negative = cytotoxicity (CAOV3) -8.06% [at 11.6 µM] | activity change, negative = cytotoxicity (CASKI) -1.59% [at 11.6 µM] | activity change, negative = cytotoxicity (Es-2) -1.56% [at 11.6 µM] | activity change, negative = cytotoxicity (HeLa) 13.5% [at 11.6 µM] | activity change, negative = cytotoxicity (Hek293T) -2.97% [at 11.6 µM] | activity change, negative = cytotoxicity (JEG-3) -6.46% [at 11.6 µM] | activity change, negative = cytotoxicity (OV90) -3.81% [at 11.6 µM] | activity change, negative = cytotoxicity (PA-1) 2.94% [at 11.6 µM] | activity change, negative = cytotoxicity (SKOV3) -6.07% [at 11.6 µM] | activity change, negative = cytotoxicity (Tov-21-G) -3.2% [at 11.6 µM] | activity change, negative = cytotoxicity (Tov112D) -3.4% [at 11.6 µM]

C/C(=C\CC/C(C)=C/CC[C@]1(C)CCc2cc(O)cc(C)c2O1)CC/C=C(\C)C(=O)O
inactive: Potency (C33A) | Potency (CAOV3) | outcome (CASKI) | Potency (Es-2) | Potency (HeLa) | Potency (Hek293T) | Potency (JEG-3) | Potency (OV90) | Potency (PA-1) | Potency (SKOV3) | Potency (Tov-21-G) | Potency (Tov112D)

CC(CC12CCCN1C(=O)C1CCCN1C2=O)OC(N)=O (stereo not drawn)
inactive: Potency (C33A) | Potency (CAOV3) | outcome (CASKI) | Potency (Es-2) | Potency (HeLa) | Potency (Hek293T) | Potency (JEG-3) | Potency (OV90) | Potency (PA-1) | Potency (SKOV3) | Potency (Tov-21-G) | Potency (Tov112D)

NC[C@H]1CCC[C@@H](CNC(=O)[C@@H](Cc2c[nH]c3ccccc23)NC(=O)N2CCC3(C=Cc4ccccc43)CC2)C1
inactive: Potency (C33A) | Potency (CAOV3) | outcome (CASKI) | Potency (Es-2) | Potency (HeLa) | Potency (Hek293T) | Potency (JEG-3) | Potency (OV90) | Potency (PA-1) | Potency (SKOV3) | Potency (Tov-21-G) | Potency (Tov112D)

CCCSc1nc(NC2CC2c2ccc(F)c(F)c2)c2nnn(C3CC(OCCO)C(O)C3O)c2n1 (stereo not drawn)
inactive: Potency (C33A) | Potency (CAOV3) | outcome (CASKI) | Potency (Es-2) | Potency (HeLa) | Potency (Hek293T) | Potency (JEG-3) | Potency (OV90) | Potency (PA-1) | Potency (SKOV3) | Potency (Tov-21-G) | Potency (Tov112D)

Cc1ccccc1-c1cc(N2CCN(C)CC2)ncc1N(C)C(=O)C(C)(C)c1cc(C(F)(F)F)cc(C(F)(F)F)c1
inactive: Potency (C33A) | Potency (CAOV3) | outcome (CASKI) | Potency (Es-2) | Potency (HeLa) | Potency (Hek293T) | Potency (JEG-3) | Potency (OV90) | Potency (PA-1) | Potency (SKOV3) | Potency (Tov-21-G) | Potency (Tov112D)

CC1(CO)CCCC2(C)C3COC(=O)C3=CC(O)C12 (stereo not drawn)
inactive: Potency (C33A) | Potency (CAOV3) | outcome (CASKI) | Potency (Es-2) | Potency (HeLa) | Potency (Hek293T) | Potency (JEG-3) | Potency (OV90) | Potency (PA-1) | Potency (SKOV3) | Potency (Tov-21-G) | Potency (Tov112D)

C/C(=C\CCC(C)C1CC(O)C2(C)C3CCC4C(C)(C)C(OC5OCC(O)C(O)C5O)CCC45CC35CC(O)C12C)C(=O)O (stereo not drawn)
inactive: Potency (C33A) | Potency (CAOV3) | outcome (CASKI) | Potency (Es-2) | Potency (HeLa) | Potency (Hek293T) | Potency (JEG-3) | Potency (OV90) | Potency (PA-1) | Potency (SKOV3) | Potency (Tov-21-G) | Potency (Tov112D)

COc1cn(-c2ccc(-n3cccn3)cc2F)nc(-c2ccnn2-c2ccccc2)c1=O
inactive: Potency (C33A) | Potency (CAOV3) | outcome (CASKI) | Potency (Es-2) | Potency (HeLa) | Potency (Hek293T) | Potency (JEG-3) | Potency (OV90) | Potency (PA-1) | Potency (SKOV3) | Potency (Tov-21-G) | Potency (Tov112D)

O=C(OCC1OC(Oc2ccc(O)cc2COC(=O)C2(O)C(O)CCC(=O)C2OC(=O)C2C=CCC2)C(OC(=O)C2C=CCC2)C(O)C1O)C1C=CCC1 (stereo not drawn)
inactive: Potency (C33A) | Potency (CAOV3) | outcome (CASKI) | Potency (Es-2) | Potency (HeLa) | Potency (Hek293T) | Potency (JEG-3) | Potency (OV90) | Potency (PA-1) | Potency (SKOV3) | Potency (Tov-21-G) | Potency (Tov112D)

COC(=O)C1=CO[C@@H](O[C@@H]2O[C@H](CO)[C@@H](O)[C@H](O)[C@H]2O)/C(=C\CO)[C@@H]1CC(=O)OCCc1ccc(O)cc1
inactive: Potency (C33A) | Potency (CAOV3) | outcome (CASKI) | Potency (Es-2) | Potency (HeLa) | Potency (Hek293T) | Potency (JEG-3) | Potency (OV90) | Potency (PA-1) | Potency (SKOV3) | Potency (Tov-21-G) | Potency (Tov112D)
